Results taken from PubChem BioAssay (EPA / NIEHS).
Calls of active or inactive are those of the source. The calls were made as follows: active = hit-call score of the fitted dose curve at least 0.9, where 1 is the maximum; inactive = score below 0.9.

Tests used:
[1] = read-out: Monokine induced gamma interferon (MIG), CXCL9 (gene 4283); assay: BSK_BE3C_MIG: BioMAP Diversity Plus: BE3C Assay for Monokine induced gamma interferon (MIG) Biomarker Activity (AID 2283035); conditions: primary human bronchial epithelial cells; actives raise or lower the signal
Outline: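 hu bronchial epithelial 1° cells, 24 h cpd; MIG by ELISA; bidirectional fit, DMSO = baseline.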

[2] = read-out: Transforming growth factor beta 1 (TGFb1), TGFB1 (gene 7040); assay: BSK_BE3C_TGFb1: BioMAP Diversity Plus: BE3C Assay for Transforming growth factor beta 1 (TGFb1) Biomarker Activity (AID 2283036); conditions: primary human bronchial epithelial cells; actives raise or lower the signal
Outline: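 TGF-b1 measured via ELISA, 24 h after chemical dosing of human bronchial epithelial cells (BE3C). Overt cytotoxicity assessed in parallel by SRB (0.1%, TCA-fixed, 560 nm); analysis bidirectional relative to DMSO.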

[3] = read-out: Plasminogen activator inhibitor-1 (PAI1), SERPINE1 (gene 5054); assay: BSK_BE3C_PAI1: BioMAP Diversity Plus: BE3C Assay for Plasminogen activator inhibitor-1 (PAI1) Biomarker Activity (AID 2283037); conditions: primary human bronchial epithelial cells; actives raise or lower the signal
Outline: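 In this multiplexed primary-cell system, bronchial epithelial cells receive test chemical and are sampled at 24 h. PAI-1 is read by ELISA, with DMSO serving as negative control for bidirectional fitting.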

[4] = read-out: urokinase plasminogen activator (uPA), PLAU (gene 5328); assay: BSK_BE3C_uPA: BioMAP Diversity Plus: BE3C Assay for urokinase plasminogen activator (uPA) Biomarker Activity (AID 2283038); conditions: primary human bronchial epithelial cells; actives raise or lower the signal
Outline: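 Primary human bronchial epithelial cells, uPA measured by ELISA 24 h after dosing. Bidirectional change relative to DMSO; cytotoxicity checked in parallel cultures by sulforhodamine B total-protein staining.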

[5] = read-out: Urokinase-type plasminogen activator receptor (uPAR), PLAUR (gene 5329); assay: BSK_BE3C_uPAR: BioMAP Diversity Plus: BE3C Assay for Urokinase-type plasminogen activator receptor (uPAR) Biomarker Activity (AID 2283039); conditions: primary human bronchial epithelial cells; actives raise or lower the signal
Outline: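 Chemically treated human bronchial epithelial cells (lung primary) are assayed for uPAR by ELISA after 24 h, with data fitted in both directions using DMSO as negative control.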

[6] = read-out: Interleukin-6 (IL6), IL6 (gene 3569); assay: BSK_CASM3C_IL6: BioMAP Diversity Plus: CASM3C Assay for Interleukin-6 (IL6) Biomarker Activity for (AID 2283040); conditions: primary human coronary artery smooth muscle cells; actives raise or lower the signal
[7] = read-out: Tissue plasminogen activator (tPA), PLAT (gene 5327); assay: BSK_BE3C_tPA: BioMAP Diversity Plus: BE3C Assay for Tissue plasminogen activator (tPA) Biomarker Activity (AID 2283041); conditions: primary human bronchial epithelial cells; actives raise or lower the signal
Outline: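 Using human lung primary bronchial epithelial cells, tPA was measured by ELISA 24 h after dosing; data fitted relative to DMSO.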

[8] = read-out: Interleukin-8 (IL8), CXCL8 (gene 3576); assay: BSK_CASM3C_IL8: BioMAP Diversity Plus: CASM3C Assay for Interleukin-8 (IL8) Biomarker Activity (AID 2283042); conditions: primary human coronary artery smooth muscle cells; actives raise or lower the signal;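 also: IL-8 protein level quantified by ELISA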
[9] = read-out: Human Leukocyte Antigen - DR isotype (HLADR), HLA-DRA (gene 3122); assay: BSK_CASM3C_HLADR: BioMAP Diversity Plus: CASM3C Assay for Human Leukocyte Antigen - DR isotype (HLADR) Biomarker Activity (AID 2283043); conditions: primary human coronary artery smooth muscle cells; actives raise or lower the signal;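 also: cell-surface HLA-DR protein level quantified by ELISA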
[10] = read-out: Macrophage colony-stimulating factor (MCSF), CSF1 (gene 1435); assay: BSK_CASM3C_MCSF: BioMAP Diversity Plus: CASM3C Assay for Macrophage colony-stimulating factor (MCSF) Biomarker Activity (AID 2283044); conditions: primary human coronary artery smooth muscle cells; actives raise or lower the signal;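 also: M-CSF protein amount quantified by ELISA after 24 h exposure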
[11] = read-out: Low-density lipoprotein receptor (LDLR), LDLR (gene 3949); assay: BSK_CASM3C_LDLR: BioMAP Diversity Plus: CASM3C Assay for Low-density lipoprotein receptor (LDLR) Biomarker Activity (AID 2283045); conditions: primary human coronary artery smooth muscle cells; actives raise or lower the signal;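 also: LDLR protein level on the cell surface quantified by ELISA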
[12] = read-out: Monocyte Chemoattractant Protein-1 (MCP1), CCL2 (gene 6347); assay: BSK_CASM3C_MCP1: BioMAP Diversity Plus: CASM3C Assay for Monocyte Chemoattractant Protein-1 (MCP1) Biomarker Activity (AID 2283046); conditions: primary human coronary artery smooth muscle cells; actives raise or lower the signal;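 also: MCP-1 level quantified by ELISA 24 h after dosing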
[13] = BSK_CASM3C_Proliferation: Cell Proliferation Assessment in the BioMAP Diversity Plus: CASM3C Assay (AID 2283047); conditions: primary human coronary artery smooth muscle cells;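 also: sulforhodamine B total protein stain as relative cell number at 560 nm; sub-confluent cells exposed 48 h before staining; fitted both ways against DMSO so gain or loss of cell number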
[14] = read-out: Monokine induced gamma interferon (MIG), CXCL9 (gene 4283); assay: BSK_CASM3C_MIG: BioMAP Diversity Plus: CASM3C Assay for Monokine induced gamma interferon (MIG) Biomarker Activity (AID 2283048); conditions: primary human coronary artery smooth muscle cells; actives raise or lower the signal;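 also: MIG protein level measured by ELISA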
[15] = read-out: serum amyloid A (SAA), SAA1 (gene 6288); assay: BSK_CASM3C_SAA: BioMAP Diversity Plus: CASM3C Assay for serum amyloid A (SAA) Biomarker Activity (AID 2283049); conditions: primary human coronary artery smooth muscle cells; actives raise or lower the signal;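 also: SAA protein level quantified by ELISA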
[16] = BSK_CASM3C_SRB: Viability Assessment in the BioMAP Diversity Plus: CASM3C Assay (AID 2283050); conditions: primary human coronary artery smooth muscle cells;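 also: total protein by SRB staining as cytotoxicity measure in parallel cultures; cells exposed to compound for 24 h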
[17] = read-out: Thrombomodulin, THBD (gene 7056); assay: BSK_CASM3C_Thrombomodulin: BioMAP Diversity Plus: CASM3C Assay for Thrombomodulin Biomarker Activity (AID 2283051); conditions: primary human coronary artery smooth muscle cells; actives raise or lower the signal;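 also: thrombomodulin protein level measured by ELISA 24 h after dosing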
[18] = read-out: Tissue Factor, F3 (gene 2152); assay: BSK_CASM3C_TissueFactor: BioMAP Diversity Plus: CASM3C Assay for Tissue Factor Biomarker Activity (AID 2283052); conditions: primary human coronary artery smooth muscle cells; actives raise or lower the signal;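 also: cell surface tissue factor protein level read by ELISA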
[19] = read-out: Urokinase-type plasminogen activator receptor (uPAR), PLAUR (gene 5329); assay: BSK_CASM3C_uPAR: BioMAP Diversity Plus: CASM3C Assay for Urokinase-type plasminogen activator receptor (uPAR) Biomarker Activity (AID 2283054); conditions: primary human coronary artery smooth muscle cells; actives raise or lower the signal;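 also: cell-surface uPAR protein level quantified by ELISA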
[20] = read-out: Interferon-gamma inducible Protein 10 (IP10), CXCL10 (gene 3627); assay: BSK_hDFCGF_IP10: BioMAP Diversity Plus: hDFCGF Assay for Interferon-gamma inducible Protein 10 (IP10) Biomarker Activity (AID 2283053); conditions: primary human foreskin fibroblasts; actives raise or lower the signal
Outline: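 Chemical-treated human skin fibroblasts (primary) were sampled at 24 h for IP-10 by ELISA. Both increases and decreases relative to DMSO were scored.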

Measured: AC50

O=C(N[C@H]1CN2CCC1CC2)c1ccc2c(c1)OCCO2
not listed: [20]
inactive: all other assays above

[Cl][Sn]([c]1ccccc1)([c]1ccccc1)[c]1ccccc1
inactive: [2]
active: [1] 0.209 µM | [3] 0.992 µM | [4] 270 nM | [5] 270 nM | [6] 0.726 µM | [7] 0.0792 µM | [8] 499 nM | [9] 0.261 µM | [10] 0.718 µM | [11] 0.343 µM | [12] 0.599 µM | [13] 0.134 µM | [14] 524 nM | [15] 0.522 µM | [16] 0.688 µM | [17] 1.07 µM | [18] 1.37 µM | [20] 86.1 nM | [19] 0.351 µM

CCC(C)(C#N)N=NC(C)(C#N)CC (stereo not drawn)
active: [10] 0.016 µM
inactive: all other assays above

Cc1cccc(OP(=O)(Oc2cccc(C)c2)Oc2cccc(C)c2)c1
active: [3] 2.76 µM | [4] 16 nM | [7] 0.677 µM | [10] 0.139 µM | [12] 0.075 µM
inactive: all other assays above

CC(C)(C)c1cc([N+](=O)[O-])cc(C(C)(C)C)c1O
active: [19] 11.8 µM
inactive: all other assays above

C#CCOC(=O)/C=C(C)/C=C/CC(C)CCCC(C)C (stereo not drawn)
active: [9] 3.97 µM | [18] 4.03 µM
inactive: all other assays above

NC(=O)CCl
active: [9] 20 µM
inactive: all other assays above

OC(Cc1ccccc1Cl)(Cn1cncn1)C1(Cl)CC1 (stereo not drawn)
not listed: [20]
inactive: all other assays above

OCCN(CCO)CCO
not listed: [20]
inactive: all other assays above

CCOP(=O)(OCC)OC(=CCl)c1ccc(Cl)cc1Cl
active: [9] 33.4 µM | [10] 31.7 µM | [11] 28.3 µM | [12] 28 µM | [13] 28.5 µM | [15] 29.6 µM | [16] 29.5 µM | [18] 24.9 µM | [19] 30.2 µM
not listed: [20]
inactive: all other assays above

O=C(Cc1ccccc1)OCCc1ccccc1
not listed: [2]
inactive: all other assays above

OCCCCO
not listed: [2] | [20]
inactive: all other assays above

Clc1cccc(Cl)c1Cl
not listed: [20]
inactive: all other assays above

CCOC(=O)CCN(SN(C)C(=O)Oc1cccc2c1OC(C)(C)C2)C(C)C
active: [9] 12.2 µM | [10] 20 µM | [13] 20 µM | [18] 8.62 µM | [19] 33.3 µM
not listed: [20]
inactive: all other assays above

Cc1cc(Cl)ccc1OC(C)C(=O)O (stereo not drawn)
not listed: [20]
inactive: all other assays above

CN(C)C(=S)S
active: [1] 23.1 µM | [2] 20 µM | [4] 30200 nM | [7] 9.34 µM | [13] 0.791 µM
not listed: [20]
inactive: all other assays above

CC(C)(COCC1CO1)COCC1CO1 (stereo not drawn)
not listed: [20]
inactive: all other assays above

O=C(CCl)NCO
not listed: [20]
inactive: all other assays above

Cc1ccccc1OP(=O)(Oc1ccccc1C)Oc1ccccc1C
inactive: [1] | [4] | [5] | [8] | [11] | [14] | [15] | [17] | [18]
active: [2] 11.4 µM | [3] 11 µM | [6] 8.58 µM | [7] 7.43 µM | [9] 32.9 µM | [10] 29.4 µM | [12] 24.3 µM | [13] 24.3 µM | [16] 30.1 µM | [19] 20 µM

c1ccc(-c2cccc(-c3ccccc3)c2)cc1
active: [7] 6.98 µM | [16] 33.5 µM | [17] 20 µM
not listed: [20]
inactive: all other assays above

CCN(CC)C(=O)C(Cl)=C(C)OP(=O)(OC)OC
not listed: [20]
inactive: all other assays above

O=[N+]([O-])c1cccc2ccccc12
active: [19] 20 µM
not listed: [20]
inactive: all other assays above

N#Cc1cccnc1
not listed: [20]
inactive: all other assays above

Nc1ccc(N)cc1
not listed: [20]
inactive: all other assays above

CC(C)=CC1C(C(=O)OCc2cccc(Oc3ccccc3)c2)C1(C)C (stereo not drawn)
active: [7] 9.82 µM | [9] 20 µM | [17] 10.4 µM | [18] 9.79 µM
not listed: [20]
inactive: all other assays above

CCCCOC(=O)COC(=O)c1ccccc1C(=O)OCCCC
not listed: [2] | [20]
inactive: all other assays above
